Results published in PubChem BioAssay (Tox21).
Inconclusive results are not listed. Activity calls are given as the source filed them. Unless noted, calls come from the whole dose curve; as a rule, active = well fitted curve in the direction sought with a large enough effect in the repeat runs; inconclusive = weak or mixed curves; inactive = no such curve, though single readings can be large; an effect the other way counts as inactive or inconclusive.

Assays:
[1] = qHTS assay for small molecules that induce genotoxicity in human embryonic kidney cells expressing luciferase-tagged ATAD5 (AID 651632); note: nearly all actives have a fitted effect of over 15% in size
Summary of the method: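 Quantitative HTS in HEK293T expressing luciferase-tagged ATAD5, whose levels rise upon DNA damage. Exposure ran 16 hr at 37C and 5% CO2, with luminescence read 30 min after Amplite addition at room temperature.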

[2] = qHTS assay for small molecule agonists of the p53 signaling pathway - cell viability (AID 651633; calls by dose curve; note: nearly all actives have a fitted effect of over 30% in size; note: potency is the fitted concentration of half-maximal effect)
Summary of the method: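 p53RE-bla cells, seeded at 4,000 per well and rested 5 h at 37 C/5% CO2, received compounds in DMSO for 16 h at 37 C. CellTiter-Glo was then added, and luminescence was read after 30 min at room temperature to gauge cytotoxicity.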

[3] = qHTS assay for small molecules that induce genotoxicity in human embryonic kidney cells expressing luciferase-tagged ATAD5 - cell viability (AID 651634; calls by dose curve; note: nearly all actives have a fitted effect of over 25% in size)
Summary of the method: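 After 15.5 hr incubation with compound at 37C, 5% CO2, HEK293T ATAD5-luciferase cells received CellTiter-Fluor reagent; fluorescence intensity was quantified following 30 min at 37C.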

[4] = qHTS assay for small molecule disruptors of the mitochondrial membrane potential - cell viability (AID 720634; calls by dose curve;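 note: human HepG2 liver cancer cells; series mostly up to about 83 µM; nearly all actives have a fitted effect of over 20% in size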)
Summary of the method: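 ATP-based luminescent viability readout (CellTiter-Glo, 30 min, room temperature) in HepG2 cells multiplexed with the m-MPI membrane potential dye; compound exposure lasted 1 hr at 37 C.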

[5] = qHTS assay to test for compound auto fluorescence at 590 nm (red) in HepG2 cells (AID 720674)
Summary of the method: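 Rose Bengal sodium served as the red fluorophore standard. HepG2 monolayers (overnight attachment, MEM with 10% FBS) were exposed to test compounds for 1 hr at 37 C and read at Ex 540/Em 590 nm.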

[6] = qHTS assay to test for compound auto fluorescence at 535 nm (green) in HepG2 cells (AID 720675)
[7] = qHTS assay to test for compound auto fluorescence at 460 nm (blue) in HEK293 cells (AID 720678)
Summary of the method: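 Blue read-out at excitation 405 nm and emission 460 nm follows overnight compound exposure of HEK293 cells at 37C in 5% CO2. Activity is given as auto fluorescence equivalency to triamterene.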

[8] = qHTS assay to test for compound auto fluorescence at 590 nm (red) in HEK293 cells (AID 720679)
Summary of the method: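 Red channel, Ex/Em 540/590nm; signal expressed as equivalency to Rose Bengal sodium. HEK293, 2,000 cells/well, 10% dialyzed FBS; 23 nL compound pinned after 4-5 hr attachment; overnight 37C/5% CO2 before reading.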

[9] = qHTS assay to test for compound auto fluorescence at 535 nm (green) in HEK293 cells (AID 720680)
[10] = qHTS assay to test for compound auto fluorescence at 535 nm (green) in HEK293 cell free culture (AID 720682)
Summary of the method: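 Intrinsic compound fluorescence is measured in culture medium containing 10% FBS, with excitation at 485 nm and detection at 535 nm, referenced to fluorescein.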

[11] = qHTS assay to test for compound auto fluorescence at 590 nm (red) in HEK293 cell free culture (AID 720683)
Summary of the method: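 Tox21 10K library compounds were pinned into cell-free DMEM with 10% FBS and fluorescence was read at excitation 540 nm. Activity is expressed as Rose Bengal sodium equivalency.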

[12] = qHTS assay to test for compound auto fluorescence at 590 nm (red) in HepG2 cell free culture (AID 720684)
Summary of the method: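 Readout: intrinsic compound fluorescence at 590 nm emission after 540 nm excitation, scaled to Rose Bengal sodium. Matrix was cell-free MEM with 10% FBS; DMSO vehicle wells served as control.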

[13] = qHTS assay to test for compound auto fluorescence at 460 nm (blue) in HepG2 cell free culture (AID 720685)
Summary of the method: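 Cell-free plates of MEM plus 10% FBS received 23 nL compound or DMSO vehicle; blue-channel (405/460 nm) intensity scored against triamterene as reference fluorophore.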

[14] = qHTS assay to test for compound auto fluorescence at 535 nm (green) in HepG2 cell free culture (AID 720686)
[15] = molecular target: Glucocorticoid receptor (Homo sapiens) (UniProt P04150); experiment: qHTS assay to identify small molecule agonists of the glucocorticoid receptor (GR) signaling pathway (AID 720691; active = well fitted activation curve with a large enough effect in the signal ratio in the repeat runs, not every such curve was filed as active; the % refers to the signal ratio)
Summary of the method: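 Cells: GR-bla HeLa, endogenous GR with stably integrated GRE-beta-lactamase reporter. Treatment 18 h, 37 C, compounds delivered in DMSO. Detection via LiveBLAzer B/G FRET substrate, 2 h RT, fluorescence intensity.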

[16] = molecular target: Glucocorticoid receptor (Homo sapiens) (UniProt P04150); experiment: qHTS assay to identify small molecule antagonists of the glucocorticoid receptor (GR) signaling pathway (AID 720692; active = well fitted inhibition curve with a large enough effect in the signal ratio in the repeat runs, not every such curve was filed as active; the % refers to the signal ratio; note: potency is the fitted concentration of half-maximal effect)
Summary of the method: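 Quantitative HTS in antagonist format: HeLa cells expressing endogenous GR and a stably integrated GRE-bla reporter, stimulated with 5 nM dexamethasone (final) alongside test compounds for 18 h.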

[17] = qHTS assay to test for compound auto fluorescence at 460 nm (blue) in HEK293 cell free culture (AID 720681)
Summary of the method: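 Test compounds were pinned into cell-free culture medium (DMEM with 10% FBS) and fluorescence was read directly at Ex/Em 405/460 nm. Signals were expressed as fluorescence equivalents of triamterene, with DMSO vehicle as control.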

[18] = qHTS assay to test for compound auto fluorescence at 460 nm (blue) in HepG2 cells (AID 720687)
Summary of the method: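 Cells (2,000/well in MEM with 10% FBS) attached overnight at 37 C, then were exposed to compound or DMSO for 1 hr at 37 C, 5% CO2. Fluorescence read at Ex/Em 405/460 nm, expressed as triamterene-equivalent signal.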

[19] = qHTS assay for small molecule disruptors of the mitochondrial membrane potential (AID 720635); note: potency is the fitted concentration of half-maximal effect
Summary of the method: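 HepG2 cells (2,000/well) attached overnight at 37C, then took compound for 1 hr at 37C, 5% CO2. Mito-MPS dye was added for 30 min; fluorescence was read at 490/535 nm (monomers) and 540/590 nm (aggregates).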
% is set by controls: 0 for no effect and ±100 for the full control effect.

Sequence of Glucocorticoid receptor (Homo sapiens) (P04150 whole entry, looked up): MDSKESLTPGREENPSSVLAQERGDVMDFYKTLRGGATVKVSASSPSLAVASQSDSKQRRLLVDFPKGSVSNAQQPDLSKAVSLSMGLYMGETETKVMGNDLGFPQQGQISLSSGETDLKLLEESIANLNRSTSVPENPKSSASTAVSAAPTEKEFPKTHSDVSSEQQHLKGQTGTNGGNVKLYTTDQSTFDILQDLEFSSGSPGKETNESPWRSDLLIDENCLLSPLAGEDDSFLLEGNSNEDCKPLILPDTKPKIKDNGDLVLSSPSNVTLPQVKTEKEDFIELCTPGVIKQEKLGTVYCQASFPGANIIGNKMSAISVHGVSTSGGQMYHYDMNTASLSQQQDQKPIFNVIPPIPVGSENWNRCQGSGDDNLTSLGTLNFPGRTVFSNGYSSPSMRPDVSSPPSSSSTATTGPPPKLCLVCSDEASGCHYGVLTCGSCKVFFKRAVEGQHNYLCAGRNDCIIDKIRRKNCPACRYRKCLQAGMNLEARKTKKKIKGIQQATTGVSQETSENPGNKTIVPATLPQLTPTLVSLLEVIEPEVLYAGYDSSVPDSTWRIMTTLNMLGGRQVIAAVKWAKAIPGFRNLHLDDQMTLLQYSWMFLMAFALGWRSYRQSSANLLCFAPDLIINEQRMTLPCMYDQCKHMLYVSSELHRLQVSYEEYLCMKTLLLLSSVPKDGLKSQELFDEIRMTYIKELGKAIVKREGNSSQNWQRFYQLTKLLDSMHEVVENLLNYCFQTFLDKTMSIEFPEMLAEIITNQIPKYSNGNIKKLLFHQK

O=C(O)/C=C/c1ccc(O)c(O)c1
inactive: Potency [1] | Potency [2] | Potency [3] | outcome [4] | outcome [5] | outcome [6] | Potency [7] | outcome [8] | outcome [9] | outcome [10] | outcome [11] | outcome [12] | Potency [13] | outcome [14] | Potency [15] | Potency [16]

CCCCCCCCCCCCCOS(=O)(=O)O
active: Potency [2] 68.6 µM
inactive: Potency [1] | Potency [3] | outcome [4] | outcome [5] | Potency [7] | outcome [8] | outcome [9] | Potency [17] | outcome [10] | outcome [11] | outcome [12] | Potency [13] | outcome [14] | Potency [18]

CC[C@H]1OC(=O)[C@H](C)[C@@H](O[C@H]2C[C@@](C)(OC)[C@@H](O)[C@H](C)O2)[C@H](C)[C@@H](O[C@@H]2O[C@H](C)C[C@H](N(C)C)[C@H]2O)[C@](C)(O)C[C@@H](C)/C(=N\OCOCCOC)[C@H](C)[C@@H](O)[C@]1(C)O
inactive: Potency [1] | Potency [2] | Potency [3] | outcome [4] | Potency [19] | outcome [5] | outcome [6] | Potency [7] | outcome [8] | outcome [9] | Potency [17] | outcome [10] | outcome [11] | outcome [12] | outcome [14] | Potency [18] | Potency [15] | Potency [16]

COc1cc(NCc2ccc3nc(N)nc(N)c3c2C)cc(OC)c1OC
active: Potency [2] 0.335 µM
inactive: Potency [1] | Potency [3] | outcome [4] | outcome [5] | outcome [6] | outcome [8] | outcome [9] | Potency [17] | outcome [10] | outcome [11] | outcome [12] | Potency [13] | outcome [14] | Potency [18] | Potency [15]

CC(=O)OCCC(C)CC(C)(C)C (stereo not drawn)
inactive: Potency [1] | Potency [2] | Potency [3] | outcome [4] | outcome [5] | outcome [6] | Potency [7] | Potency [17] | outcome [10] | outcome [11] | outcome [12] | Potency [13] | Potency [18] | Potency [15]

OCC(CO)n1cnc(-c2ccc(F)cc2)c1-c1ccnc(Oc2ccccc2)n1
inactive: Potency [1] | Potency [2] | Potency [3] | outcome [4] | outcome [5] | outcome [6] | Potency [7] | outcome [8] | outcome [9] | Potency [17] | outcome [10] | outcome [11] | outcome [12] | Potency [13] | outcome [14] | Potency [18]

CCCCCCCCCCCC(=O)OCC(O)CO (stereo not drawn)
inactive: Potency [1] | Potency [2] | Potency [3] | outcome [4] | outcome [5] | outcome [6] | Potency [7] | outcome [8] | outcome [9] | Potency [17] | outcome [10] | outcome [11] | outcome [12] | Potency [13] | outcome [14] | Potency [18]

CC(=O)NNC(C)=O
inactive: Potency [1] | Potency [2] | Potency [3] | outcome [4] | outcome [6] | outcome [8] | outcome [9] | Potency [17] | outcome [10] | outcome [11] | outcome [12] | Potency [13] | Potency [18] | Potency [15] | Potency [16]

CC(C)COC(=O)c1ccc(O)cc1
active: Potency [19] 12.2 µM
inactive: Potency [1] | Potency [2] | Potency [3] | Potency [7] | outcome [9] | Potency [17] | outcome [10] | outcome [11] | outcome [12] | Potency [13] | outcome [14] | Potency [18]

Oc1ccc2c(c1)Cc1ccccc1-2
active: Potency [19] 27.3 µM | Potency [16] 19.5 µM
inactive: Potency [3] | outcome [8] | outcome [9] | Potency [17] | outcome [10] | outcome [11] | outcome [12] | Potency [13] | outcome [14]

COc1cc(NC(C)CCCN)c2ncccc2c1 (stereo not drawn)
inactive: Potency [1] | Potency [3] | fluorescence, % of fluorescein control [6] -0.0145% [at 18.6 µM] | fluorescence, % of triamterene [7] 1.22% [at 18.6 µM] | fluorescence, % of fluorescent control [8] -0.0138% [at 18.6 µM] | fluorescence, % of fluorescein [9] -0.0105% [at 18.6 µM] | fluorescence, % of fluorescent control [17] 1.01% [at 18.6 µM] | activity change [10] 0.0005% [at 18.6 µM] | fluorescence, % of fluorescent control [11] -0.109% [at 18.6 µM] | fluorescence, % of Rose Bengal [12] 0.347% [at 18.6 µM] | fluorescence, % of fluorescent control [13] 0.907% [at 18.6 µM] | fluorescence, % of fluorescein control [14] -0.0264% [at 18.6 µM] | fluorescence, % of fluorescent control [18] 0.746% [at 18.6 µM]
